D1 ag = activates the human D1 dopamine receptor; activation, % at 2 µM; P21728; HEK293 T-REx D1 cells, calcium flux, agonist mode; 360,000 tested, 1% active
Target sequence (P21728 whole entry, looked up): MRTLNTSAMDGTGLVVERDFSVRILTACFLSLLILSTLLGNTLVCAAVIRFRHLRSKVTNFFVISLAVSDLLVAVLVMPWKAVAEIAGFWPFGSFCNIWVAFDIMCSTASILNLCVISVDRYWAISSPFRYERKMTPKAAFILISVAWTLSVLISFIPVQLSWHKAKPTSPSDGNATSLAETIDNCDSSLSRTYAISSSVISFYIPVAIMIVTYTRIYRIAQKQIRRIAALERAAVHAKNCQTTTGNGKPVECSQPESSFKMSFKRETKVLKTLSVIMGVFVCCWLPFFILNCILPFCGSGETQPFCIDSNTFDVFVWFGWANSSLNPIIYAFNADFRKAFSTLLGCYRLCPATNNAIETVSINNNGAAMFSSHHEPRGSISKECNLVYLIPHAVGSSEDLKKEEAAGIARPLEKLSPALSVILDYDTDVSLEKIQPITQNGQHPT
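Agonism was scored from calcium flux recorded over 180 s (1 read/s) after pintool compound addition, following a 10-cycle baseline. Cells were inducible force-coupled HEK293 TREx D1, plated overnight at 30 C and loaded with no-wash calcium dye.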
TRHR ag = activates the human TRH receptor; P34981; TRHR cells, calcium flux fluo-8, FDSS agonist mode; activation, % at 2 µM; 360,000 tested, 0.18% active
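In this calcium-flux screen, cells bearing human TRHR are dye-loaded with fluo-8, baselined for 10 cycles, then exposed to library compounds; positive kinetic calcium responses during the agonist phase mark hits, with TRH as control.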
D1 antagonist = antagonists of human D1 dopamine receptor. HEK293 TREx D1 cells, calcium flux, dopamine EC80; hits give low values. AID 504652. P21728. 360,000 tested, 3.2% active. activity change, negative = inhibition, % at 10 µM; in the data active means activity change below about -30%
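After overnight tetracycline induction at 30 C, force-coupled D1 HEK293 cells took up a no-wash calcium dye at room temperature. Compounds were added and monitored 180 s, and the response to EC80 dopamine was then recorded.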
TRHR PAM = TRH receptor (human) allosteric enhancement | TRHR cells, fluo-8 calcium fluorescence, EC20 TRH enhancement | enhancement, % at 2 µM | 360,000 tested, 0.66% active | AID 493056; in the data active means enhancement above about 30%
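Enhancer read-out: after compound pinning and an initial kinetic agonist-mode read, an EC20 of TRH (10 nM final) was injected and fluo-8 calcium signal (Ex 480/Em 530) followed at 1 s/cycle for 100 cycles in TRHR-expressing cells.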
D1 PAM = human D1 dopamine receptor positive modulation; 360,000 tested, 0.036% active; P21728; AID 504651; HEK293 TREx D1 cells, calcium flux, dopamine EC20 potentiation; potentiation, % at 10 µM; in the data active means potentiation above about 30%
Numbers stand for hits; n = inactive; x = not tested or not shown; ! = not confirmed by another sample. Most compounds without a hit are left out; they make up all but 4.7% or so of the library. Unless noted, no stated cut-off is given here; in the data, active means activation above about 30%; inactive means the rest.

SMILES	D1 ag	TRHR ag	D1 antagonist	TRHR PAM	D1 PAM
COc1ccc(-n2c(/C=C/c3cccc(F)c3)nc3ccccc3c2=O)cc1Cl	n	n	n	n	n
O=C(Nc1cc(C(F)(F)F)cc(C(F)(F)F)c1)c1cccn(Cc2ccccc2Cl)c1=O	n	n	n	n	n
OC(CN1CC=C(c2ccccc2)CC1)c1ccccc1 (configuration not stated)	n	n	n	35	n
CCOc1cccc(CNC2CN3CCC2CC3)c1 (configuration not stated)	n	n	-51	n	n
COC(=O)C(Cc1ccc(N(CCCl)CCCl)cc1)N=Cc1ccccc1O (configuration not stated)	n	n	-40	n	n
Cc1cccc(CSc2nc3c(cc2C#N)CN(C)CC3)c1	n	n	n	n	n
Cc1ccc(S(=O)(=O)N(c2cc(Cl)c(O)c(Cl)c2)P(=O)(OC(C)C)OC(C)C)cc1	n	n	-33	n	n
CSc1ccc(/C=C/c2nc3ccccc3c(=O)n2-c2cccc(Cl)c2C)cc1	n	n	n	n	n
O=S1(=O)N(Cc2ccccc2Cl)CCCN1Cc1ccccc1Cl	n	n	n	n	n
CCOC(=O)c1ccc(NC(=O)c2cccn(Cc3ccccc3F)c2=O)cc1	n	n	n	n	n
Cn1c(=O)n(C)c2cc(CNCCc3ccccc3)ccc21	n	n	n	n	n
Cc1cc(C)cc(OCC(=O)Nc2ccc(Cl)cc2C(=O)c2ccccc2)c1	n	n	n	n	n
O=C1CN=C(c2ccccc2)c2cc(Cl)ccc2N1Cc1ccc(Cl)cc1	n	n	n	n	n
FCCN(CCF)c1cccc(Cl)c1	n	n	-34	n	n
CCNCCNc1ccc([N+](=O)[O-])c2cccnc12	n	n	n	n	n
COc1cc2c(cc1OC)C(C1c3cc4c(cc3CCN1C)OCO4)OC2=O (configuration not stated)	n	n	n	n	n
CN1C(=O)NC(=O)C2(Cc3ccccc3N3CCOCC32)C1=O (configuration not stated)	n	n	-32	n	n
CN(CCc1ccccc1)Cc1c[nH]c2ccccc12	n	n	-66	n	n
COC(=O)C(O)(c1ccc(NC(=O)NC2CCCCC2)cc1)C(F)(F)F (configuration not stated)	n	n	n	n	n
O=c1[nH]c(=O)n(-c2ccccc2)c(O)c1/C=C/C=Nc1ccccc1	n	n	n	n	n
CC(Cc1ccccc1Sc1ccccc1)N(C)C (configuration not stated)	n	n	-68	n	n
C=CCN1C(=O)/C(=C/c2cccs2)C(=O)NC1=S	n	n	n	n	n
Cc1ccc2c(c1)C1CN(C)CCC1N2C(=O)Nc1cccc(Cl)c1 (configuration not stated)	n	n	-96	n	n
Cc1oc(-c2ccc(Cl)cc2)nc1CN1C(=O)CN=C(c2ccccc2)c2cc(Cl)ccc21	n	n	n	n	n
OC(COCc1ccc(Cl)cc1)CN1CC=C(c2ccccc2)CC1 (configuration not stated)	n	n	n	n	n
SMILES	D1 ag	TRHR ag	D1 antagonist	TRHR PAM	D1 PAM
O=c1[nH]c(O)c(/C=C2/C=CC(c3cc(Cl)ccc3Cl)=N2)c(=O)[nH]1	73	n	n	n	n
CCCCCc1nc2ccccc2c(=O)n1-c1ccc(Cl)cc1[N+](=O)[O-]	n	n	-44	n	n
Cc1ccc(CNCCc2ccccc2F)cc1	n	n	n	n	n
CC(=O)Nc1ccc(OC(=O)N(C)c2ccc(C)cc2)cc1	n	n	-38	n	n
Cc1nonc1OCCNCCNc1ccc([N+](=O)[O-])c2cccnc12	n	n	-35	n	n
CC(=O)Nc1ccc(OC(=O)N(C)c2ccccc2)cc1	n	n	n	n	n
CC(C)[C@H]1C(=O)O[C@H](C(C)C)C(=O)N(C)[C@@H](C(C)C)C(=O)O[C@H](C(C)C)C(=O)N(C)[C@@H](C(C)C)C(=O)O[C@H](C(C)C)C(=O)N1C	53	n	-33	n	n
COc1ccc(-n2c(/C=C\c3ccccc3F)nc3ccccc3c2=O)cc1OC	n	n	n	n	n
CCN(CC)c1ccc(CNCCc2ccccc2F)cc1	46	n	n	n	n
COC(=O)C(O)(c1ccc(NC(=S)NC(=O)c2ccc(Cl)cc2Cl)cc1)C(F)(F)F (configuration not stated)	31	n	-32	n	n
CC(Cc1ccccc1)NC(=O)/C=C/c1ccc(Cl)cc1 (configuration not stated)	n	n	-32	n	n
CCCCN1C(=O)NC(=O)C2(Cc3c(nc4c(C)cccn4c3=O)N3CCc4ccccc4C32)C1=O (configuration not stated)	38	n	n	n	n
O=C(Nc1ccc(F)c(Cl)c1)N(Cc1ccc2c(c1)OCO2)C1CCN(Cc2ccccc2)CC1	n	n	n	n	n
COC(=O)C1=C(c2ccc(F)cc2OCc2ccccc2)C[C@@H]2CC[C@H]1N2C(=O)NCCOc1ccc(OC)cc1	n	n	n	n	n
CN1CCN(c2csc3ccc(F)cc3c2=O)CC1	n	n	n	n	n
O=c1[nH]c(O)c(C=Nc2ccccc2[N+](=O)[O-])c(=O)[nH]1	n	n	-47	n	n
COc1ccc2c(c1OC)CN1CCc3cc4c(cc3[C@H]1C2)OCO4	n	n	-80	n	n
Fc1ccc(NC2=NCCS2)cc1Cl	n	n	n	n	n
CCNCC(O)c1cccc(O)c1 (configuration not stated)	n	n	n	n	n
CCCCCSc1cc(OC)c(CCN)cc1OC	31	n	n	n	n
CN1CC(C(=O)c2cccc(C(F)(F)F)c2)C(c2ccc(Cl)cc2)C1 (configuration not stated)	31	n	n	n	n
Cc1ccccc1-n1nc(C)c2c1NC(=O)CSC2c1ccccc1C(F)(F)F (configuration not stated)	n	n	n	n	n
CC1(C)CSC(=NCc2ccccc2)N1	152	77	-38	n	36
O=c1[nH]c2ccccc2c(=O)n1-c1ccc(Cl)c(Cl)c1	n	n	n	n	n
CCN(CC)C(=O)c1ccc(NC(=O)CCn2nc(-c3ccc(C)cc3)c3ccccc3c2=O)cc1	n	n	n	n	n
Cc1ccc(Cn2cccc(C(=O)Nc3cc([N+](=O)[O-])ccc3C)c2=O)cc1	n	n	x	n	n
COc1ccc(-n2c(O)c(/C=C/C=Nc3ccccc3)c(=O)[nH]c2=O)cc1	91	n	n	n	n

Screening results: PubChem BioAssay, National Center for Advancing Translational Sciences (NCATS)
